Measurements from PMC10668032, “Altered binding affinity of SIX1-Q177R correlates with enhanced WNT5A and WNT pathway effector expression in Wilms tumor”.
Over roughly 33,000 sequences, “e-score” has its median near -0.05; the highest 2% begin near 0.38. For the sample, the highest values were picked, then their nearest neighbours and some sequences at random.

Biological target: T1, SIX1-Q177R homeodomain (human, UniProt Q15475 108-198, Q177R)
T1 sequence: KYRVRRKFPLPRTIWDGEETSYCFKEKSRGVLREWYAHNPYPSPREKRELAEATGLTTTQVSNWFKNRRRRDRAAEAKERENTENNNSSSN
Assay: universal protein binding microarray; Universal all-10-mer PBM (8x60K, AMADID 030236), 300 nM GST-tagged protein, Alexa Fluor 488 anti-GST; buffer, salt, pH and temperature not stated (as in Berger); high values mean tight binding
Conditions: protein: ivt; tags: N-terminal GST; dsDNA, one strand shown
How it was run: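 Binding was expressed as 8-mer E-scores calculated with the Universal PBM Analysis Suite. The GST-tagged homeodomains, made by in vitro transcription/translation, were applied in duplicate at 300 nM final concentration to universal 'all 10-mer' protein binding microarrays (8×60K format).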

Point of comparison: TAAGGGTA, binding signal 0.163 ± 0.0467 E-score. Against it:
- ACACATAA — within error, 0.18 ± 0.0275 E-score
- GCGAGACA — higher, 0.249 ± 0.00462 E-score
- GGAACCCC — within error, 0.165 ± 0.0247 E-score
- GGGATCAC — higher, 0.2771 ± 0.000933 E-score
- CACCGGAA — higher, 0.288 ± 0.0177 E-score
- CCGACCAC — within error, 0.192 ± 0.0175 E-score
- CGGGTATA — within error, 0.21 ± 0.00983 E-score
- GGAGTACA — higher, 0.246 ± 0.013 E-score
- CGAGTGGA — within error, 0.166 ± 0.0322 E-score
- CGAGTGTC — higher, 0.415 ± 0.00743 E-score
- CGAGTACA — higher, 0.28 ± 0.0111 E-score
- CGAGTGTA — higher, 0.382 ± 0.0327 E-score
- GGAGTGTA — higher, 0.417 ± 0.0148 E-score
- CGAGTACC — within error, 0.168 ± 0.00651 E-score
- CGAGTATC — within error, 0.158 ± 0.0391 E-score
- GGAGTGCA — within error, 0.17 ± 0.0126 E-score
- GGGTGCTA — within error, 0.217 ± 0.00882 E-score
- CCGCCCCA — higher, 0.239 ± 0.0124 E-score
- CCCTACCA — within error, 0.167 ± 0.0194 E-score
- CACCTAAG — higher, 0.263 ± 0.00735 E-score
- AAACCCCG — within error, 0.231 ± 0.0422 E-score
- ACTATATC — within error, 0.178 ± 0.0197 E-score
- ATGGAGTC — within error, 0.232 ± 0.0246 E-score
- AACACGTC — higher, 0.309 ± 0.0249 E-score
- CACACGTC — higher, 0.221 ± 0.00539 E-score
- GACACGTA — higher, 0.39 ± 0.0131 E-score
- CACACGTA — higher, 0.262 ± 0.0227 E-score
- GACACGTC — higher, 0.381 ± 0.00585 E-score
- AACACGTA — higher, 0.343 ± 0.0046 E-score
- CGAAGTAC — within error, 0.174 ± 0.00912 E-score
- CACCTCAC — higher, 0.354 ± 0.0133 E-score
- CTCCCCCA — within error, 0.176 ± 0.0255 E-score
- ACCCGCGA — higher, 0.239 ± 0.0203 E-score
- CGGGCACA — within error, 0.1994 ± 0.000764 E-score
- CACCCGGC — higher, 0.36 ± 0.0229 E-score
- CACCCGGA — higher, 0.388 ± 0.0297 E-score
- TACCCGGA — higher, 0.247 ± 0.00272 E-score
- CACGCTTC — higher, 0.24 ± 0.0251 E-score
- TACACAAA — within error, 0.247 ± 0.0503 E-score
- GACACGGC — higher, 0.427 ± 0.0135 E-score
- GATACGGA — higher, 0.215 ± 0.00231 E-score
- CACACGAC — higher, 0.237 ± 0.00357 E-score
- AACACGGC — higher, 0.35 ± 0.00429 E-score
- CACACGGC — within error, 0.161 ± 0.0205 E-score
- GACACGGA — higher, 0.418 ± 0.0309 E-score
- CACACGGA — within error, 0.253 ± 0.0652 E-score
- GACACGAA — higher, 0.331 ± 0.0274 E-score
- GACACGAC — higher, 0.436 ± 0.00629 E-score
- TACACGGA — higher, 0.402 ± 0.00597 E-score
- CCCACGGA — within error, 0.161 ± 0.00447 E-score
- CCTGTGAC — within error, 0.194 ± 0.0117 E-score
- TCAGGGGA — within error, 0.165 ± 0.0187 E-score
- AAACCCTA — within error, 0.157 ± 0.0426 E-score
- AATAGTGT — higher, 0.355 ± 0.0289 E-score
- CCCTTCTA — within error, 0.177 ± 0.0196 E-score
- GTGGGTCA — within error, 0.166 ± 0.0309 E-score
- AAAGGGTG — higher, 0.317 ± 0.00321 E-score
- CCCCTCAC — within error, 0.203 ± 0.0371 E-score
- ACTCGGGC — within error, 0.161 ± 0.036 E-score
- ATACGGGG — within error, 0.171 ± 0.0145 E-score
- ACCCGGGT — higher, 0.377 ± 0.0131 E-score
- ACCCGGGA — within error, 0.192 ± 0.0367 E-score
- ACACGGGA — higher, 0.411 ± 0.00748 E-score
- ACGGGGGA — within error, 0.208 ± 0.00871 E-score
- ACACGGGT — higher, 0.4532 ± 0.00279 E-score
- ACACGGGC — higher, 0.4237 ± 0.000962 E-score
- ACACGGGG — higher, 0.4516 ± 0.00397 E-score
- ACACGGAC — higher, 0.367 ± 0.00972 E-score
- CCACGGGG — within error, 0.194 ± 0.0115 E-score
- CACCGTGG — higher, 0.333 ± 0.0206 E-score
- CACCTCGG — higher, 0.269 ± 0.00615 E-score
- CACGCTGG — within error, 0.159 ± 0.00563 E-score
- CACTCGGG — within error, 0.225 ± 0.016 E-score
- AACCCCAA — within error, 0.205 ± 0.00313 E-score
- CTGACCCC — higher, 0.283 ± 0.0439 E-score
- CGGGGTAC — higher, 0.224 ± 0.0106 E-score
- CAACCGTG — within error, 0.187 ± 0.0215 E-score
- CACTGGCA — higher, 0.28 ± 0.0195 E-score
- ACACGTAT — higher, 0.388 ± 0.00574 E-score
- ACACGTGG — higher, 0.32 ± 0.00325 E-score
- ACACGTGA — higher, 0.34 ± 0.0135 E-score
- ACACGTAC — higher, 0.353 ± 0.00478 E-score
- ACACGTGC — higher, 0.383 ± 0.0133 E-score
- ACACGTAA — higher, 0.323 ± 0.00431 E-score
- ACACGTGT — higher, 0.4552 ± 0.00158 E-score
